Experimental data taken from the supplement of paper PMC8728848.
The full list was thinned out, with the strongest signals kept by preference.

Tests used:
Test in all cases: glycan array binding signal (z-score within array); higher = stronger binding
Conditions in all cases: glycan notation: IUPAC condensed, linker removed
[1] = target: Fuc(a1-2)Gal(b1-4)Glc6S
In short: (§1)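 Negative Z-scores can be read as non-binding. The Z-score is calculated within each array and then averaged across arrays of one protein sequence at different concentrations or buffers and across linkers. Arrays, 3228 in all, were curated from the Consortium for Functional Glycomics database and kept only where the protein sequence was available.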

[2] = target: Fuc(a1-2)Gal3S(b1-4)GlcNAc
In short: as §1

[3] = target: Fuc(a1-2)Gal6S(b1-4)Glc6S
In short: as §1

[4] = target: Fuc(a1-2)[Gal(a1-3)]Gal(b1-4)GlcNAc(b1-3)[Fuc(a1-2)[Gal(a1-3)]Gal(b1-4)GlcNAc(b1-6)]GalNAc
In short: as §1

[5] = target: Fuc(a1-3)[Gal(b1-4)]GlcNAc(b1-3)Gal(b1-4)[Fuc(a1-3)]GlcNAc(b1-3)Gal(b1-4)[Fuc(a1-3)]GlcNAc
In short: as §1

[6] = target: Fuc(a1-3)[Gal3S(b1-4)]GlcNAc6S
In short: as §1

[7] = target: Fuc(a1-4)GlcNAc
In short: as §1

[8] = target: Gal(a1-3)Gal(b1-3)GlcNAc
In short: as §1

[9] = target: Gal(a1-3)Gal(b1-3)[Fuc(a1-4)]GlcNAc(b1-2)Man(a1-3)[Gal(a1-3)Gal(b1-3)[Fuc(a1-4)]GlcNAc(b1-2)Man(a1-6)]Man(b1-4)GlcNAc(b1-4)GlcNAc
In short: as §1

[10] = target: Gal(a1-3)Gal(b1-4)[Fuc(a1-3)]GlcNAc(b1-2)Man(a1-3)[Gal(a1-3)Gal(b1-4)[Fuc(a1-3)]GlcNAc(b1-2)Man(a1-6)]Man(b1-4)GlcNAc(b1-4)GlcNAc
In short: as §1

[11] = target: Gal(a1-3)[Gal(a1-4)]Gal(b1-4)GlcNAc
In short: as §1

[12] = target: Gal(b1-3)GalNAc(b1-3)Gal(a1-4)Gal(b1-4)Glc
In short: as §1

[13] = target: Gal(b1-3)GlcNAc(b1-3)Gal(b1-3)GlcNAc
In short: as §1

[14] = target: Gal(b1-3)GlcNAc(b1-3)Gal(b1-4)GlcNAc(b1-2)Man(a1-3)[Gal(b1-3)GlcNAc(b1-3)Gal(b1-4)GlcNAc(b1-2)Man(a1-6)]Man(b1-4)GlcNAc(b1-4)GlcNAc
In short: as §1

[15] = target: Gal(b1-3)GlcNAc(b1-3)Gal(b1-4)GlcNAc(b1-6)[Gal(b1-3)GlcNAc(b1-3)]Gal(b1-4)Glc
In short: as §1

[16] = target: Gal(b1-3)GlcNAc(b1-6)[Gal(b1-3)]GalNAc
In short: as §1

[17] = target: Gal(b1-3)[Fuc(a1-4)]GlcNAc(b1-2)Man(a1-3)[Gal(b1-3)[Fuc(a1-4)]GlcNAc(b1-2)Man(a1-6)]Man(b1-4)GlcNAc(b1-4)[Fuc(a1-6)]GlcNAc
In short: as §1

[18] = target: Gal(b1-4)GlcNAc(b1-2)Man(a1-6)[Man(a1-3)]Man(b1-4)GlcNAc(b1-4)GlcNAc
In short: as §1

[19] = target: Gal(b1-4)GlcNAc(b1-3)Gal(b1-4)GlcNAc(b1-2)Man(a1-3)[Gal(b1-4)GlcNAc(b1-3)Gal(b1-4)GlcNAc(b1-2)Man(a1-6)]Man(b1-4)GlcNAc(b1-4)GlcNAc
In short: as §1

[20] = target: Gal(b1-4)GlcNAc(b1-3)Gal(b1-4)GlcNAc(b1-2)[Gal(b1-4)GlcNAc(b1-3)Gal(b1-4)GlcNAc(b1-6)]Man(a1-6)[Gal(b1-4)GlcNAc(b1-3)Gal(b1-4)GlcNAc(b1-2)Man(a1-3)]Man(b1-4)GlcNAc(b1-4)[Fuc(a1-6)]GlcNAc
In short: as §1

[21] = target: Gal(b1-4)GlcNAc(b1-3)Gal(b1-4)[Fuc(a1-3)]GlcNAc(b1-3)Gal(b1-4)[Fuc(a1-3)]GlcNAc
In short: as §1

[22] = target: Gal(b1-4)GlcNAc(b1-3)[GlcNAc(b1-6)]Gal(b1-4)GlcNAc
In short: as §1

[23] = target: Gal(b1-4)GlcNAc(b1-6)Gal(b1-4)GlcNAc
In short: as §1

[24] = target: Gal(b1-4)GlcNAc(b1-6)[Gal(b1-3)]GalNAc
In short: as §1

[25] = target: Gal3S(b1-3)GlcNAc
In short: as §1

[26] = target: Gal3S(b1-4)[Fuc(a1-3)]Glc6S
In short: as §1

[27] = target: GalNAc(a1-3)Gal
In short: as §1

[28] = target: GalNAc(b1-3)GlcNAc
In short: as §1

[29] = target: GalNAc(b1-4)GlcNAc
In short: as §1

[30] = target: GalNAc6S(b1-4)GlcNAc
In short: as §1

[31] = target: GlcNAc(a1-3)Gal(b1-4)GlcNAc
In short: as §1

[32] = target: GlcNAc(a1-4)Gal(b1-4)GlcNAc(b1-3)Gal(b1-4)[Fuc(a1-3)]GlcNAc(b1-3)Gal(b1-4)[Fuc(a1-3)]GlcNAc
In short: as §1

[33] = target: GlcNAc(b1-2)Man(a1-3)[GlcNAc(b1-4)][GlcNAc(b1-2)Man(a1-6)]Man(b1-4)GlcNAc(b1-4)[Fuc(a1-6)]GlcNAc
In short: as §1

[34] = target: GlcNAc(b1-2)[GlcNAc(b1-4)]Man(a1-3)[GlcNAc(b1-4)][GlcNAc(b1-2)Man(a1-6)]Man(b1-4)GlcNAc(b1-4)GlcNAc
In short: as §1

[35] = target: Man(a1-2)Man(a1-2)Man(a1-6)[Man(a1-3)]Man
In short: as §1

[36] = target: Man(a1-3)[Man(a1-6)]Man
In short: as §1

[37] = target: Man(a1-3)[Man(a1-6)]Man(a1-6)[Man(a1-3)]Man(b1-4)GlcNAc(b1-4)GlcNAc
In short: as §1

[38] = target: Neu5Ac(a2-3)Gal
In short: as §1

[39] = target: Neu5Ac(a2-3)Gal(b1-3)GalNAc
In short: as §1

[40] = target: Neu5Ac(a2-3)Gal(b1-3)GalNAc(b1-4)[Neu5Ac(a2-3)]Gal(b1-4)Glc
In short: as §1

[41] = target: Neu5Ac(a2-3)Gal(b1-3)GlcNAc(b1-3)GalNAc
In short: as §1

[42] = target: Neu5Ac(a2-3)Gal(b1-3)GlcNAc(b1-6)GalNAc
In short: as §1

[43] = target: Neu5Ac(a2-3)Gal(b1-4)Glc
In short: as §1

[44] = target: Neu5Ac(a2-3)Gal(b1-4)GlcNAc(b1-6)[Gal(b1-3)]GalNAc
In short: as §1

[45] = target: Neu5Ac(a2-3)Gal(b1-4)GlcNAc(b1-6)[Neu5Ac(a2-3)Gal(b1-3)]GalNAc
In short: as §1

[46] = target: Neu5Ac(a2-3)Gal(b1-4)[Fuc(a1-3)]GlcNAc(b1-3)GalNAc
In short: as §1

[47] = target: Neu5Ac(a2-6)GalNAc(b1-4)GlcNAc
In short: as §1

[48] = target: Neu5Ac(a2-8)Neu5Ac(a2-3)Gal(b1-4)GlcNAc
In short: as §1

[49] = target: Neu5Ac(b2-6)Gal(b1-4)GlcNAc
In short: as §1

[50] = target: Neu5Ac(b2-6)GalNAc
In short: as §1

B1: Thrombomodulin (Mus musculus) (protein)
chain: ALAKLQPTGSQCVEHECFALFQGPATFLDASQACQRLQGHLMTVRSSVAADVISLLLSQSSMDLGPWIGLQLPQGCDDPVHLGPLRGFQWVTGDNHTSYSRWARPNDQTAPLCGPLCVTVSTATEAAPGEPAWEEKPCETETQGFLCEFYFTASC
[1]
  glycan array binding signal (z-score): 0.107
[2]
  glycan array binding signal (z-score): -0.236
[3]
  glycan array binding signal (z-score): -0.056
[4]
  glycan array binding signal (z-score): 5.4
[5]
  glycan array binding signal (z-score): -0.183
[6]
  glycan array binding signal (z-score): -0.172
[7]
  glycan array binding signal (z-score): 3.52
[8]
  glycan array binding signal (z-score): 4.59
[9]
  glycan array binding signal (z-score): 0.179
[10]
  glycan array binding signal (z-score): 0.955
[11]
  glycan array binding signal (z-score): 0.213
[12]
  glycan array binding signal (z-score): -0.277
[13]
  glycan array binding signal (z-score): 0.083
[14]
  glycan array binding signal (z-score): -0.022
[15]
  glycan array binding signal (z-score): 0.148
[16]
  glycan array binding signal (z-score): -0.267
[17]
  glycan array binding signal (z-score): 0.595
[18]
  glycan array binding signal (z-score): 0.088
[19]
  glycan array binding signal (z-score): 1.25
[20]
  glycan array binding signal (z-score): 0.053
[21]
  glycan array binding signal (z-score): 0.126
[22]
  glycan array binding signal (z-score): -0.029
[23]
  glycan array binding signal (z-score): -0.219
[24]
  glycan array binding signal (z-score): -0.326
[25]
  glycan array binding signal (z-score): -0.007
[26]
  glycan array binding signal (z-score): 0.12
[27]
  glycan array binding signal (z-score): 0.15
[28]
  glycan array binding signal (z-score): -0.37
[29]
  glycan array binding signal (z-score): 0.33
[30]
  glycan array binding signal (z-score): -0.071
[31]
  glycan array binding signal (z-score): -0.129
[32]
  glycan array binding signal (z-score): 0.047
[33]
  glycan array binding signal (z-score): -0.052
[34]
  glycan array binding signal (z-score): 1.03
[35]
  glycan array binding signal (z-score): -0.278
[36]
  glycan array binding signal (z-score): 0.154
[37]
  glycan array binding signal (z-score): -0.262
[38]
  glycan array binding signal (z-score): -0.273
[39]
  glycan array binding signal (z-score): 1.07
[40]
  glycan array binding signal (z-score): -0.4
[41]
  glycan array binding signal (z-score): -0.354
[42]
  glycan array binding signal (z-score): 0.614
[43]
  glycan array binding signal (z-score): 2.91
[44]
  glycan array binding signal (z-score): -0.321
[45]
  glycan array binding signal (z-score): -0.43
[46]
  glycan array binding signal (z-score): 0.695
[47]
  glycan array binding signal (z-score): -0.193
[48]
  glycan array binding signal (z-score): -0.54
[49]
  glycan array binding signal (z-score): -0.139
[50]
  glycan array binding signal (z-score): -0.216
